Among all 310,000 compounds or so, about 17,000 (5.5%) were called active. Another 11% or so got no clear call; they are omitted. The call rests on the fitted dose curve; in most records, active means well fitted inhibition curve with a large enough effect; inconclusive means small, poorly fitted or top-dose-only effect, or effect the other way; inactive means no such curve, though single readings can be large or run the other way. The full list was thinned out, with actives kept by preference.
molecular target: Nuclear receptor ROR-gamma (Mus musculus) (UniProt P51450); test: qHTS for inhibitors of ROR gamma transcriptional activity; settings: Drosophila S2 Gal4-RORgamma UAS-luciferase reporter, 20 h; series mostly up to 53.6 µM; further: nearly all actives have a fitted effect of over 60% in size
Sequence (P51450 whole entry, looked up, the tested form may be a part): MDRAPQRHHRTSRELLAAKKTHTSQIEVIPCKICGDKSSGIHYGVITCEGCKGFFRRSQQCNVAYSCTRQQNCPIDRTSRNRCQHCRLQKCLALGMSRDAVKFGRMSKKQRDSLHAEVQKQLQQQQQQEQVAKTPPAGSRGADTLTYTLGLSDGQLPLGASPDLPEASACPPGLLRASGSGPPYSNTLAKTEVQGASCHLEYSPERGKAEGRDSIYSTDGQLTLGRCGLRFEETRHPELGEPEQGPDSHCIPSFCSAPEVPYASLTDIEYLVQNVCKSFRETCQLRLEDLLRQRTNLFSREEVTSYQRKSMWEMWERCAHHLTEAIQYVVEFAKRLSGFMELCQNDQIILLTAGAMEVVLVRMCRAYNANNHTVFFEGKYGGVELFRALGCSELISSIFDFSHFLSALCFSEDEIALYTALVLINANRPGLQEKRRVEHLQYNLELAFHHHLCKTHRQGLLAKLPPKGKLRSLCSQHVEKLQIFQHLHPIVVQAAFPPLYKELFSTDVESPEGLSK
Outline: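 Using a luciferase readout, inhibitors were identified by reduced reporter activity in Drosophila cells coexpressing a copper-inducible Gal4–ROR gamma fusion and UAS-driven Photinus luciferase, incubated 20 hr after 700 uM copper sulfate.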
On the % scale 0 is the no-effect control and ±100 the full control effect; potency means the concentration at half of the fitted maximal effect.

Potency, active:
C/C(=N\NC(=O)CCn1nc(C)cc1C)C(C)(C)C 11200 nM, COc1cccc(-c2nnc(NC(=O)c3ccc(S(=O)(=O)N(CC(C)C)CC(C)C)cc3)o2)c1 282 nM, COc1cccc2c(C)c(C(=O)O)[nH]c12 2000 nM, O=C(Nn1cc(C(=O)N2CCN(c3ccccc3F)CC2)c2ccccc2c1=O)c1cnccn1 14100 nM, C/C(=N\NC(=S)NC(C)C)c1ccc(C(C)(C)C)cc1 1000 nM, CCCCNC(=S)NNC(=O)c1cc(C)on1 10000 nM, COc1cccc2sc(NNC(=O)c3nc4ccccc4s3)nc12 3550 nM, CCOC(=O)NN1C(=O)c2ccccc2NC1c1ccccc1O (stereo unspecified) 11200 nM, O=C(COc1ccc(Cl)cc1Cl)N/N=C/c1ccccn1 12600 nM, O=C(NC(Nc1nc2ccc([N+](=O)[O-])cc2s1)(C(F)(F)F)C(F)(F)F)c1ccccc1 6310 nM, CCCCn1c(SCC(=O)NCC2CCCO2)nc2ccc(N3CCOCC3)cc2c1=O (stereo unspecified) 2510 nM, C/C(=N\NC(=O)c1ccoc1C)c1ccccc1O 158 nM, COc1ccc2[nH]c(=S)cc(C)c2c1 7080 nM, Oc1cccc(/C=N/Nc2ccc(Cl)nn2)c1O 1410 nM, Cc1ccc(/C=N/NC(=O)c2cc3ccccc3cc2O)o1 1410 nM, Cn1c(NC(=O)c2ccccc2)nc2ccccc21 1000 nM, CC(C)=C(NC(=O)c1ccccc1)C(=O)N/N=C(\C)c1ccccc1O 891 nM, CCC(=O)Nc1ccc(-c2ccc(N3CCCCC3)nn2)cc1 4470 nM, C=CCn1c(C)cc(C2=NNC(=NCC)SC2)c1C 562 nM

Potency, inactive:
CC1CC(=O)Nc2ccccc2N1S(=O)(=O)c1cccs1 (stereo unspecified), COc1ccc(N(CC(=O)NCc2ccc(F)cc2)C(=O)CCC(=O)Nc2nccs2)cc1, O=C(Nc1sc2c(c1C(=O)O)CCC2)c1ccccc1F, COc1ccc(-c2nc(CS(=O)(=O)CC(=O)NCc3cccc(Br)c3)c(C)o2)cc1, O=C(c1ccccc1F)N(Cc1ccccc1)Cc1ccccc1, C/C(=N\O)C1(C)N(O)C(C)(C)C(c2ccc(Br)cc2)=[N+]1[O-] (stereo unspecified), CCOc1cc(NC(=O)c2ccccn2)c(OCC)cc1NC(=O)c1ccc(OC)cc1, CCCc1cc(=O)oc2c(C)c(OC(C)C(=O)NCC(O)c3ccccc3)ccc12 (stereo unspecified), CN(Cc1ccccc1)C(=O)c1cccc(C(=O)N(C)Cc2ccccc2)c1, Cc1c(Cl)cccc1NC(=O)NCc1ccc(C)n1C, Cc1c(C(=O)N/N=C/c2ccccc2)[nH]c2c([N+](=O)[O-])cccc12, CC(=O)N1CCc2cc(S(=O)(=O)NC3CCCCC3)ccc21, Cc1cc(/C=N/n2cnnc2)c(C)n1-c1cccc(C(=O)O)c1, CCCC(=O)NC(C)C(c1cccs1)N1CCN(c2ccccc2)CC1 (stereo unspecified), CC(=O)Nc1ccc(S(=O)(=O)N2CCC(C(=O)N[C@@H](Cc3ccccc3)C(=O)O)CC2)cc1, CCSc1ncc(Cl)c(C(=O)Nc2cc(C)ccc2C)n1, CC(=O)Nc1ccc(Nc2ncnc3c2nnn3Cc2ccccc2Cl)cc1, Cc1cc(C)cc(N(CC(=O)NC2CCCC2)C(=O)CCC(=O)Nc2cc(C)on2)c1, COc1ccc(/C=C(/NC(=O)c2ccccc2)C(=O)Nc2cccc(C(=O)O)c2)cc1, Oc1ccccc1C=NC1CCCCC1N=Cc1ccccc1O (stereo unspecified), CC(=O)N1CCN(c2cccc(C)c2C)CC1, CN(C)S(=O)(=O)c1cccc(NC(=S)NCc2ccc3c(c2)OCO3)c1, O=C(O)CCC(=O)NCc1ccc2[nH]c3c(c2c1)CCCC3, Cc1cc(C)n(CC(=O)Nc2ccc([N+](=O)[O-])cc2)n1, COc1cccc(CNC(=O)c2nnn(CC(=O)Nc3cc(C)ccc3C)c2N)c1, Cc1cc(C)c2c(Cn3ccnc3)cc(=O)oc2c1, CC(C)(C)OC(=O)N1CCC(C(=O)NNC(=O)c2ccc(Cl)cc2Cl)CC1, CN1/C(=C\C(=O)c2cccnc2Cl)C(C)(C)c2ccccc21, O=C1c2ccccc2NC(c2ccccc2O)N1NS(=O)(=O)c1ccccc1 (stereo unspecified), O=C(COc1ccc([N+](=O)[O-])cc1)Nc1ccc(N2CCCC2)cc1, COC(=O)COc1ccc2oc(=O)cc(C)c2c1, Cc1ccc(S(=O)Cc2ccc(C(=O)N3CCN(C4CCCCC4)CC3)o2)cc1 (stereo unspecified), COc1cc(NS(=O)(=O)c2ccc(NC(=S)NC(=O)c3ccc(Br)cc3)cc2)ncn1, Cc1ccc(OCC(=O)Nc2ccccc2C(=O)NC2CC2)cc1C, O=C(NC(=S)Nc1ccc(S(=O)(=O)Nc2ncccn2)cc1)c1cccc(Br)c1, NC(=O)Cn1cc(/C=N\NS(=O)(=O)c2ccccc2)c2ccccc21, COc1cccc(CNC(=O)c2cccnc2Sc2ccc(Cl)cc2)c1, COc1cccc(N2CC(C(=O)Nc3c(C)cccc3C)CC2=O)c1 (stereo unspecified), O=C1/C(=C/c2ccc(F)cc2)SC(=S)N1CCCC(=O)N1CCCCC1CCO (stereo unspecified), O=C(O)c1ccccc1C(=O)Nc1nc(-c2ccccc2)cs1, O=C(NCc1ccccn1)[C@]1(C(F)(F)F)C[C@H](CCc2ccccc2)CCCO1, O=C(O)CCCc1ccccc1, O=C(CN(C(=O)c1csnn1)c1ccc(Br)cc1)NC1CCCC1, Cc1c(Cl)c([N+](=O)[O-])nn1CC(=O)NCCCN1CCOCC1, COc1ccc(OC)c(NC(=O)c2cccc(S(=O)(=O)N3CCN(C(C)=O)CC3)c2)c1, COC(=O)C1=CN(c2ccc(F)c(F)c2)C=C(C(=O)OC)C1c1ccc([N+](=O)[O-])cc1, COc1ccccc1OCC(=O)Nc1c2c(nn1-c1ccc(F)cc1)CS(=O)(=O)C2, CS(=O)(=O)N(CC(=O)N1CCN(Cc2ccccc2)CC1)c1ccc2c(c1)OCCO2, Cc1cccc(NC(=S)NC23CN4CN(CN(C4)C2)C3)c1, Cc1[nH]n(-c2cccc(Cl)c2)c(=O)c1-c1ccc(Cl)cc1, COc1ccc(-n2nc(C(=O)NCC(=O)N3CCN(c4ccccc4OC)CC3)c3ccccc3c2=O)c(OC)c1, COc1ccc(/C=N/OCc2ccccc2C#N)c(OC)c1, CC1CCCN(S(=O)(=O)c2ccc(C(=O)Nc3nnc(-c4ccncc4)o3)cc2)C1 (stereo unspecified), COc1ccc(-c2cc(C(=O)NCCCN3CCOCC3)no2)cc1, Cc1c(C(=O)NC2CCCCC2)oc2ccccc12, COc1ccc(/C=C(\C#N)c2c[nH]c3ccccc23)cc1, CCOC(=O)N1CCN(Cc2nnc(-c3ccccc3Cl)o2)CC1, C=CCOc1ccccc1/C=N/NC(=O)Cc1ccccc1, Cc1cccc(OCc2ccc(C(=O)Nc3ccc(F)cc3)cc2)c1, CC(=O)NCCc1nc2cc(NC(=O)c3ccccc3)ccc2n1C, CCOC(=O)c1c(NC(=S)Nc2ccccc2)sc2c1CCN(C)C2, CN1CCN(S(=O)(=O)c2ccc(NC(=S)NC(=O)C3CC3)cc2)CC1, Cn1c(CCN2CCCC2)nc2cc(NS(=O)(=O)c3ccccc3)ccc21, CCOc1ccccc1NC(=O)C12CC3CC(C1)CC(c1ccc(C)cc1)(C3)C2, CN(C(=O)CCNC(=O)Cn1ccc2ccccc2c1=O)c1ccc(Br)cc1, CCCc1[nH]nc2c1C(c1c(C)nn(-c3ccccc3)c1Cl)C(C#N)=C(N)O2 (stereo unspecified), CCNC(=O)c1cnn(-c2ccccc2)c1-c1ccccc1, CCOc1ccccc1/C=N/NC(=O)CNC(=O)COc1ccccc1, Cc1c(C)c2ccc(OCC(=O)N3CCN(c4cccc(Cl)c4)CC3)cc2oc1=O, O=[N+]([O-])c1ccccc1N/N=C1\CCc2ccccc21, Cc1cccn2c(=O)c(/C=C(\C#N)C(N)=O)c(N3CCCCCC3)nc12, O=C(Nc1cccc(Cl)c1Cl)c1ccccc1NC(=O)C1CC=CCC1C(=O)O (stereo unspecified), NC(=O)Cc1nc2scc(-c3ccc(Cl)cc3)c2c(=O)[nH]1, CC(C(=O)N1CCN(c2ccccc2F)CC1)c1ccc([N+](=O)[O-])cc1 (stereo unspecified), CN(CC(=O)Nc1ccc(Cl)cc1)C(=O)CNC(=O)c1ccc2ccccc2c1, COCCNc1ccc(-c2n[nH]c(=O)c3ccccc23)cc1[N+](=O)[O-], CCN1C(=S)N[C@@H](c2cccc(C(F)(F)F)c2)C(C(=O)OC)=C1C, O=C(NC1CC1)c1cccc(Br)c1, COc1cc(C)cc(CN2CCC(Cc3ccccc3)CC2)c1O, CC(C)c1ccc(N(C(=O)c2ccco2)C(C(=O)NC2CCCC2)c2cccnc2)cc1 (stereo unspecified), CC(=O)Nc1cccc(C(=O)Nc2nc(C)cs2)c1, CN(C(=O)c1ccno1)c1nnc(-c2cccnc2)s1, COc1cccc(C(=O)Nc2nnc(S(=O)(=O)N3CCOCC3)s2)c1, CCS(=O)(=O)N1Cc2ccccc2CC1C(=O)Nc1ccc(OC)cc1OC (stereo unspecified), Cc1ccc(S(=O)(=O)N(C)CC(=O)NCCc2c[nH]c3ccccc23)cc1, Cc1cc(C)c(C#N)c(SCC(=O)Nc2ccccc2)n1

Activity change, negative = inhibition, inactive:
Cn1cc(/C=C/c2nc3ccccc3c(=O)n2-c2cccc([N+](=O)[O-])c2)c2ccccc21 0.991% [at 10 µM]

Reference: PubChem BioAssay AID2551 (National Center for Advancing Translational Sciences (NCATS), 2010)
